Results filed as inconclusive are left out. Activity calls are given as the source filed them. The calls were made as follows, unless noted: active = hit-call score of the fitted dose curve at least 0.9, where 1 is the maximum; inactive = score below 0.9.
Key:
[1] = target: Hypoxia-inducible factor 1-alpha (Homo sapiens) (UniProt Q16665); experiment: ATG_HIF1a_CIS: Attagene CIS-FACTORIAL HepG2 Assay for human Hypoxia Inducible Factor 1 (HIF1A) (AID 2282951); settings: HepG2 Attagene cis-factorial HIF1a reporter transcription; actives raise or lower the signal
Sequence of Hypoxia-inducible factor 1-alpha (Homo sapiens) (Q16665 whole entry, looked up): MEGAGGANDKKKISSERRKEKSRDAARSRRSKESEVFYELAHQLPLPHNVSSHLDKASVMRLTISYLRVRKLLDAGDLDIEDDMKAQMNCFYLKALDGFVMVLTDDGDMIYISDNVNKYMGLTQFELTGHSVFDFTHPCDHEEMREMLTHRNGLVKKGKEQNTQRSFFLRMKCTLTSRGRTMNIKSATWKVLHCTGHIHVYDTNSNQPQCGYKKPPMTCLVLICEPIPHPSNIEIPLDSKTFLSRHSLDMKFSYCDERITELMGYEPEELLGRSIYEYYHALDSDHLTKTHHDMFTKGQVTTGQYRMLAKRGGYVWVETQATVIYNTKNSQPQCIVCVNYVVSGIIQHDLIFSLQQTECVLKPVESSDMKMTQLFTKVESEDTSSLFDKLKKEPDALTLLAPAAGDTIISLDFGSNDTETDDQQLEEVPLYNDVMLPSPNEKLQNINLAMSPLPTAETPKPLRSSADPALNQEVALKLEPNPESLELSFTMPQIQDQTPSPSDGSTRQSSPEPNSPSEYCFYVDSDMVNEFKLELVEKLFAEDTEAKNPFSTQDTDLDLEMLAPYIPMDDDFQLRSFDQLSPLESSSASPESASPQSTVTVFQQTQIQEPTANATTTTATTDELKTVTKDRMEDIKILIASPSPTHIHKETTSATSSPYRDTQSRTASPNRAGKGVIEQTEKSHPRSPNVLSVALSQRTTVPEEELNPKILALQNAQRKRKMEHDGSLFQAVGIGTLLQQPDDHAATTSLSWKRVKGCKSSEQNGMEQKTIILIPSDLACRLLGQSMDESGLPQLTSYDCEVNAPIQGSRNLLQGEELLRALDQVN
In short: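 Dosed 24 h, transfected HepG2 cells yielded total RNA whose reporter transcripts were RT-PCR-amplified and sized by capillary electrophoresis using fluorescent labelling; DMSO defined baseline, with gain and loss of signal both fitted.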

[2] = target: Hepatocyte nuclear factor 6 (Homo sapiens) (UniProt Q9UBC0); experiment: ATG_HNF6_CIS: Attagene CIS-FACTORIAL HepG2 Assay for human Hepatocyte Nuclear Factor 6 (HNF6) (AID 2282952); settings: HepG2 Attagene cis-factorial HNF6 reporter transcription; actives raise or lower the signal
Sequence of Hepatocyte nuclear factor 6 (Homo sapiens) (Q9UBC0 whole entry, looked up, the tested form may be a part): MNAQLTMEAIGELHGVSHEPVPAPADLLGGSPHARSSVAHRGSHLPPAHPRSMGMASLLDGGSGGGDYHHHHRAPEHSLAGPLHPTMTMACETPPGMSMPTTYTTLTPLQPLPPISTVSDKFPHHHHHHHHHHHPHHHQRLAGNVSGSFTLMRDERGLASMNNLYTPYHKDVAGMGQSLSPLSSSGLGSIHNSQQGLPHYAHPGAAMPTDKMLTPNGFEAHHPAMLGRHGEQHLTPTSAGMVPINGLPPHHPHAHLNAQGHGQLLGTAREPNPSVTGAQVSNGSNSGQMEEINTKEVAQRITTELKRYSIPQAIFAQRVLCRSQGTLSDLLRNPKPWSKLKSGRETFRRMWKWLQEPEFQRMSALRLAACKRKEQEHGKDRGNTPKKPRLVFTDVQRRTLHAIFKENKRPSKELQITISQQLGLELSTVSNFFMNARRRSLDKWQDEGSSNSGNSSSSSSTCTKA
In short: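 Twenty-four-hour chemical treatment of reporter-transfected HepG2 cells precedes RNA isolation, DNase-treated reverse transcription and PCR of reporter sequences. Labelled fragments are sized by capillary electrophoresis and fitted bidirectionally versus DMSO.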

[3] = target: Heat shock factor protein 1 (Homo sapiens) (UniProt Q00613); experiment: ATG_HSE_CIS: Attagene CIS-FACTORIAL HepG2 Assay for human Heat Shock Transcription Factor 1 (HSE) (AID 2282953); settings: HepG2 HSE cis-reporter, Attagene RNA transcription; actives raise or lower the signal
Sequence of Heat shock factor protein 1 (Homo sapiens) (Q00613 whole entry, looked up): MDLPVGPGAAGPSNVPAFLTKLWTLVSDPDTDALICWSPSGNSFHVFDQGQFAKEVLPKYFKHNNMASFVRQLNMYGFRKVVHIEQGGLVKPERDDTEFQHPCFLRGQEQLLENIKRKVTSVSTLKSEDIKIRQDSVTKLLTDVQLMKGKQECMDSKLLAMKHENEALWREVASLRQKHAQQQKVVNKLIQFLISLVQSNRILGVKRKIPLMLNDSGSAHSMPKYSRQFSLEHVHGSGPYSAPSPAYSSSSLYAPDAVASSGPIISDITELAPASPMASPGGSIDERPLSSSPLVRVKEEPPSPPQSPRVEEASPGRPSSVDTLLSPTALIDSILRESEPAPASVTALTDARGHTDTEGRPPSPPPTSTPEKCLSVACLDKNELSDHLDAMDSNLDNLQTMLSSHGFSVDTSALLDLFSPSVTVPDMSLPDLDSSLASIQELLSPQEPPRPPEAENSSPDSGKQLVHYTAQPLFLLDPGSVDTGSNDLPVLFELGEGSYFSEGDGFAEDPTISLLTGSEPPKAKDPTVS
In short: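 Using HepG2 with transfected cis-driven reporter constructs, compound effects on endogenous factor activity are scored as reporter mRNA change at 24 h. Detection: RT-PCR, HpaI digestion, capillary electrophoresis; bidirectional fitting to DMSO.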

[4] = ATG_MRE_CIS: Attagene CIS-FACTORIAL HepG2 Assay for human Metal Responsive Element (MRE) (AID 2282954); settings: HepG2 MRE cis-reporter transcription, Attagene multiplex; actives raise or lower the signal
In short: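 RT-PCR/capillary electrophoresis readout of reporter mRNA, 24 h post-dosing, in HepG2 cells transfected with multiplexed cis-regulated reporter constructs. Gain or loss of signal fitted bidirectionally against DMSO baseline.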

[5] = ATG_PBREM_CIS: Attagene CIS-FACTORIAL HepG2 Assay for human Phenobarbital-responsive Enhancer Module (PBREM) (AID 2282955); settings: HepG2 PBREM cis-reporter, Attagene multiplexed transcription; actives raise or lower the signal
In short: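 Transfected liver-derived HepG2 cells exposed 24 h; PBREM reporter transcript quantified via RT-PCR and capillary electrophoresis, with activity in either direction referenced to DMSO.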

[6] = target: Paired box protein Pax-6 (Homo sapiens) (UniProt P26367); experiment: ATG_Pax6_CIS: Attagene CIS-FACTORIAL HepG2 Assay for human Paired Box 6 (PAX6) (AID 2282956); settings: HepG2 CIS-FACTORIAL PAX6 reporter transcription, RNA readout; actives raise or lower the signal
Sequence of Paired box protein Pax-6 (Homo sapiens) (P26367 whole entry, looked up): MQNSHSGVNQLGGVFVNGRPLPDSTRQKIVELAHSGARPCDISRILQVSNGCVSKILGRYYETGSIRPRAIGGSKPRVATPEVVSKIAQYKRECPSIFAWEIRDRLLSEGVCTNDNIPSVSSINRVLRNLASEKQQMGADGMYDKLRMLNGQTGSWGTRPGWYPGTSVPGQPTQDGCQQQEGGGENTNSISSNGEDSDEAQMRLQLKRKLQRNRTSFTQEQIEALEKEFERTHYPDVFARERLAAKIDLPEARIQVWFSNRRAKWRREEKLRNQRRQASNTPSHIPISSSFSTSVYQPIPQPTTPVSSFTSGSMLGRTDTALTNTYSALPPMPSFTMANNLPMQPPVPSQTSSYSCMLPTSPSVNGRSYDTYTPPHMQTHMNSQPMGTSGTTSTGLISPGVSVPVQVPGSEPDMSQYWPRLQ
In short: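 Read-out is reporter transcript level, measured by RT-PCR with fluorescent primer extension and capillary electrophoresis after 24 h dosing of transfected HepG2 cells. Activity in either direction fitted relative to DMSO control.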

[7] = ATG_PXRE_CIS: Attagene CIS-FACTORIAL HepG2 Assay for human Pregnane X Receptor Element (PXRE) (AID 2282957); settings: HepG2 Attagene CIS-FACTORIAL PXRE reporter, mRNA; actives raise or lower the signal
In short: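 Bidirectional activity, baselined to DMSO, derived from reporter mRNA fluorescence (RT-PCR plus capillary electrophoresis) in HepG2 cells bearing cis-promoter reporter units, 24 h exposure.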

[8] = ATG_PPRE_CIS: Attagene CIS-FACTORIAL HepG2 Assay for human Peroxisome Proliferator-activated Response Element (PPRE) (AID 2282958); settings: HepG2 PPRE cis-element reporter, Attagene transcription factor profiling; actives raise or lower the signal
In short: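 Measured endpoint: PPRE-controlled reporter mRNA, detected by RT-PCR and capillary electrophoresis fluorescence, from transiently transfected HepG2 cells 24 h after dosing. Curves fitted in both directions using DMSO baseline.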

[9] = ATG_RORE_CIS: Attagene CIS-FACTORIAL HepG2 Assay for human RAR-related Orphan Receptor Element (RORE) (AID 2282959); settings: HepG2 Attagene cis-factorial RORE reporter, mRNA; actives raise or lower the signal
In short: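 Transiently transfected HepG2 reporter cells were treated 24 h. Reporter transcripts were detected by RT-PCR and capillary electrophoresis, with bidirectional fitting against DMSO.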

[10] = ATG_Sox_CIS: Attagene CIS-FACTORIAL HepG2 Assay for human SRY-box transcription factor (SOX) (AID 2282960); settings: HepG2 Attagene cis-factorial SOX reporter, mRNA; actives raise or lower the signal
In short: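 Gain- or loss-of-signal endpoint, fitted bidirectionally with DMSO as negative control. Based on reporter mRNA from transfected HepG2 cells harvested 24 h post-treatment and quantified via RT-PCR and capillary electrophoresis.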

[11] = target: Transcription factor Sp1 (Homo sapiens) (UniProt P08047); experiment: ATG_Sp1_CIS: Attagene CIS-FACTORIAL HepG2 Assay for human Specificity Protein 1 (Sp1) (AID 2282961); settings: HepG2 Sp1 cis-reporter transcription, actives raise or lower the signal
Sequence of Transcription factor Sp1 (Homo sapiens) (P08047 whole entry, looked up, the tested form may be a part): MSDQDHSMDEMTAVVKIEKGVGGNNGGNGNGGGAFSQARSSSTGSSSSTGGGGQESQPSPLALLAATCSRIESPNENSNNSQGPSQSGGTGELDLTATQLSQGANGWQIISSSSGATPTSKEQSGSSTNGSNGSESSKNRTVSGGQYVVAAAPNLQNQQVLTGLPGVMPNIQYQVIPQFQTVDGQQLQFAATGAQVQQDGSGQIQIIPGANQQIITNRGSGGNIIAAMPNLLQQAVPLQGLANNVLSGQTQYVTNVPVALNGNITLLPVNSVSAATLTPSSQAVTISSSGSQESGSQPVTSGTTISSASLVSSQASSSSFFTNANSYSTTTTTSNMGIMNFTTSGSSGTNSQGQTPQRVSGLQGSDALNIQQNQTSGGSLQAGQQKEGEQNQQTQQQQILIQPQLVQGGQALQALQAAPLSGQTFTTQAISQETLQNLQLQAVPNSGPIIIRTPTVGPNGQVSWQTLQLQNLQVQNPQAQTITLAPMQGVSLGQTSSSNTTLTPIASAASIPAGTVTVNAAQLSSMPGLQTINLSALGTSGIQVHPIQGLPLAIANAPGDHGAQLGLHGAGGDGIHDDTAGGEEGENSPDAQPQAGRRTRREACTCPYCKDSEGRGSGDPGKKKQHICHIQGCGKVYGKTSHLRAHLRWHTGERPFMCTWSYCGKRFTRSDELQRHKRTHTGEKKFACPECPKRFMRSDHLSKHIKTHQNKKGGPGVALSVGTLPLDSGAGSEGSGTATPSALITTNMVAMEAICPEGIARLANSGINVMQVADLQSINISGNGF
In short: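 Endpoint reflects endogenous Sp1 transcriptional activity, not an exogenous fusion protein: HepG2 cells with transfected cis-regulated reporters, 24 h dosing, RT-PCR/capillary electrophoresis mRNA read-out, DMSO-normalised bidirectional fit.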

[12] = ATG_SREBP_CIS: Attagene CIS-FACTORIAL HepG2 Assay for human Sterol Regulatory Element Binding (SREBP) (AID 2282962); settings: HepG2 Attagene cis-factorial SREBP reporter, mRNA; actives raise or lower the signal
In short: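 Endogenous SREBP activity read as cis-element-driven reporter transcript in transiently transfected HepG2, 24 h post-dosing; quantified via RT-PCR plus capillary electrophoresis of fluorescent fragments. Gain or loss of signal fitted relative to DMSO baseline.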

[13] = ATG_TA_CIS: Attagene CIS-FACTORIAL HepG2 Assay for human TA Basal Promoter (AID 2282964); settings: HepG2 Attagene CIS-factorial TA basal promoter reporter; actives raise or lower the signal
In short: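 Transient MRTU transfection of HepG2 preceded 24 h compound exposure. Reporter mRNA levels were then read by RT-PCR with capillary electrophoresis, and this background-control endpoint was fitted bidirectionally to DMSO.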

[14] = ATG_TCF_b_cat_CIS: Attagene CIS-FACTORIAL HepG2 Assay for human T-Cell-Factor with beta-catenin (TCF/b-cat) (AID 2282965); settings: HepG2 TCF/beta-catenin cis-reporter transcription, actives raise or lower the signal
In short: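 HepG2, transient MRTU transfection, cis-element-driven reporters (endogenous TFs). 24 h compound exposure. Readout: reporter mRNA by RT-PCR + 6-FAM primer extension, HpaI digest, capillary electrophoresis. Gain/loss fit vs DMSO baseline.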

[15] = ATG_TAL_CIS: Attagene CIS-FACTORIAL HepG2 Assay for human TAL Basal Promoter (AID 2282966); settings: HepG2 Attagene cis-factorial TAL promoter reporter; actives raise or lower the signal;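 also: background control endpoint measuring basal TAL promoter reporter mRNA not a specific factor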
In short: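 Human hepatoma HepG2 cells, transfected with promoter-regulated reporter units, were treated 24 h. Reporter transcript levels, measured through RT-PCR and capillary electrophoresis, were fitted for gain or loss relative to DMSO.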

[16] = ATG_TGFb_CIS: Attagene CIS-FACTORIAL HepG2 Assay for human Transforming Growth Factor (TGF) (AID 2282967); settings: HepG2 Attagene CIS TGFb reporter, mRNA transcription; actives raise or lower the signal
In short: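 After a 24-hour incubation with compound, transfected HepG2 cells were lysed for RNA; reporter cDNA was amplified, fluorescently end-labeled and separated by CE. DMSO served as baseline for bidirectional fits.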

[17] = target: Nuclear receptor subfamily 1 group I member 3 (Homo sapiens) (UniProt Q14994); experiment: ATG_CAR_TRANS: Attagene TRANS-FACTORIAL HepG2 Assay for human Constitutive Androstane Receptor (CAR) (AID 2282969; active = hit-call score of the fitted dose curve at least 0.9, where 1 is the maximum;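 also: activators raise reporter mRNA above DMSO so AC50 marks induction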); settings: HepG2 Attagene TRANS-FACTORIAL CAR reporter
Sequence of Nuclear receptor subfamily 1 group I member 3 (Homo sapiens) (Q14994 whole entry, looked up, the tested form may be a part): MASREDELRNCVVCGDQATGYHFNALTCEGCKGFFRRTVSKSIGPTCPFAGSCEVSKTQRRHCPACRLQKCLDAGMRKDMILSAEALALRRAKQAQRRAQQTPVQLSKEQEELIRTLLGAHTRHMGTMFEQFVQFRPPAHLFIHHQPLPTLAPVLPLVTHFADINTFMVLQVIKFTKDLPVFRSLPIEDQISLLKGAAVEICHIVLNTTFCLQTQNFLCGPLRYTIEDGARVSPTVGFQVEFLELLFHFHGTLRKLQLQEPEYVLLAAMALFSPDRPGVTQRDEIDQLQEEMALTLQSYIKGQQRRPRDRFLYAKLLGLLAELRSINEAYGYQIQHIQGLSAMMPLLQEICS
In short: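 Transiently transfected HepG2, multiplex TRANS reporters (CAR-Gal4 chimera driving GAL4-UAS reporter). 24 h dosing. Readout: reporter transcript by RT-PCR + capillary electrophoresis, fluorescence intensity; positive direction vs DMSO.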

[18] = target: Signal transducer and activator of transcription 3 (Homo sapiens) (UniProt P40763); experiment: ATG_STAT3_CIS: Attagene CIS-FACTORIAL HepG2 Assay for human Signal Transducer and Activator of Transcription 3 (STAT3) (AID 2282963); settings: HepG2, Attagene cis-factorial STAT3 reporter transcription; actives raise or lower the signal
Sequence of Signal transducer and activator of transcription 3 (Homo sapiens) (P40763 whole entry, looked up, the tested form may be a part): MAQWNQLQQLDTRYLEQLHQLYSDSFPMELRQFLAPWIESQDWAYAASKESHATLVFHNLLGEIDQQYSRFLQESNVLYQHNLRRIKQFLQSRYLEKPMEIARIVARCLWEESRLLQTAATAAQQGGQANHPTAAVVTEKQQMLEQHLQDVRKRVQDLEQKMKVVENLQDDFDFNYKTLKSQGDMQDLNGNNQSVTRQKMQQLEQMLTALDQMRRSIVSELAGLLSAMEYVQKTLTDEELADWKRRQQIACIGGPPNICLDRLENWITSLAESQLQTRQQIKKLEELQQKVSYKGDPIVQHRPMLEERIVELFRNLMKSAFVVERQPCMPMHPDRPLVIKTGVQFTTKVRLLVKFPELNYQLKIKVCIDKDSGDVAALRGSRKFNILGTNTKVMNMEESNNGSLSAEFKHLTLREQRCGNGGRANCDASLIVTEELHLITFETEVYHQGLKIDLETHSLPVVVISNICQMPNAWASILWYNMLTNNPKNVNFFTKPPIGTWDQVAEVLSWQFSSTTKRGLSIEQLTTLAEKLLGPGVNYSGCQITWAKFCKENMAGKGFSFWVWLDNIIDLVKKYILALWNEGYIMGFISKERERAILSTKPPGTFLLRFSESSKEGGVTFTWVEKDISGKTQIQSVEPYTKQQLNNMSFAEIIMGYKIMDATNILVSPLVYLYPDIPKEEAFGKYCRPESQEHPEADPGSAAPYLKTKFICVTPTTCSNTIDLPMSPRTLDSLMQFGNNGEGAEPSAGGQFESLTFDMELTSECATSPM
In short: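 Readout: fluorescent reporter mRNA fragments resolved by capillary electrophoresis. Setup: HepG2 transfected with MRTUs reporting endogenous transcription-factor activity, dosed 24 h. Gain or loss of signal fitted bidirectionally against DMSO control.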

[19] = ATG_VDRE_CIS: Attagene CIS-FACTORIAL HepG2 Assay for human Vitamin D Receptor Element (VDRE) (AID 2282968); settings: HepG2 VDRE cis-reporter transcription, actives raise or lower the signal
In short: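 Transient MRTU transfection of HepG2, 24 h compound exposure. Readout: reporter transcripts via RT-PCR and capillary electrophoresis, fluorescence. Bidirectional fit vs DMSO.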

[20] = target: Estrogen receptor (Homo sapiens) (UniProt P03372); experiment: ATG_ERa_TRANS: Attagene TRANS-FACTORIAL HepG2 Assay for human Estrogen Receptor alpha (ERa) (AID 2282970; active = hit-call score of the fitted dose curve at least 0.9, where 1 is the maximum); settings: HepG2 Attagene TRANS ERa GAL4 reporter, mRNA
Sequence of Estrogen receptor (Homo sapiens) (P03372 whole entry, looked up, the tested form may be a part): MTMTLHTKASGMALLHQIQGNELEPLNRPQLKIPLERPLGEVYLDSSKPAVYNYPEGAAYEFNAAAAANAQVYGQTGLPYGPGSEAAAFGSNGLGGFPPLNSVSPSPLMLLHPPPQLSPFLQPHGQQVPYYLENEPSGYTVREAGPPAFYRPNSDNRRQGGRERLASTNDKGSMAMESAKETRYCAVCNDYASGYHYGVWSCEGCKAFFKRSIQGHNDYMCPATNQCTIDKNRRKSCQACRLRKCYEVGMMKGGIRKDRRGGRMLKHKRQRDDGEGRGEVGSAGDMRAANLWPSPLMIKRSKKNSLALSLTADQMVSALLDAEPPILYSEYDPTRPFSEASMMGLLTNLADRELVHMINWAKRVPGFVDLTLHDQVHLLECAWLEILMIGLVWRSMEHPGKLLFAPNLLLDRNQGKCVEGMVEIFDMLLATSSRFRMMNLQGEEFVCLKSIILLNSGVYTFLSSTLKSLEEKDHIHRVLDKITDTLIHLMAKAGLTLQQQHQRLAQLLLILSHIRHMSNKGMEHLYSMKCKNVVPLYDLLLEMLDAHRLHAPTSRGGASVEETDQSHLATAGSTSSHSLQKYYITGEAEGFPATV
In short: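 Signal derives from fluorescence of labelled reporter PCR fragments separated by capillary electrophoresis. HepG2 cells transiently carrying multiple GAL4-UAS reporter units were treated 24 hours, and induction above DMSO baseline was fitted as activity.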

Measured: AC50

CC1(C)[C@H](/C=C2\CCSC2=O)[C@@H]1C(=O)OCc1coc(Cc2ccccc2)c1
active: [1] 12.9 µM | [4] 19.8 µM | [5] 0.313 µM | [6] 11.1 µM | [7] 0.143 µM | [9] 24.8 µM | [13] 30.5 µM
not listed: [18] | [19] | [20]
inactive: all other assays above

Cc1cc(Cl)ccc1OC(C)C(=O)O (configuration not stated)
active: [8] 68.4 µM
not listed: [13] | [17] | [19] | [20]
inactive: all other assays above

C=CCOC(F)(C(F)(F)F)C(F)(F)F
not listed: [13] | [17] | [20]
inactive: all other assays above

CC(C)(C#N)N=NC(C)(C)C#N
active: [7] 79.6 µM
not listed: [18] | [20]
inactive: all other assays above

COC(F)(C(F)(F)C(F)(F)F)C(F)(C(F)(F)F)C(F)(F)F (configuration not stated)
not listed: [18]
inactive: all other assays above

C=CCN=C=S
not listed: [18]
inactive: all other assays above

O=[N+]([O-])c1ccc(Cl)c([N+](=O)[O-])c1
active: [3] 6.97 µM | [16] 3.71 µM
not listed: [13] | [17] | [18] | [20]
inactive: all other assays above

Reference: PubChem BioAssay (EPA / NIEHS)
